The values that follow come from PubChem BioAssay.

Active and inactive are the calls of the source. Unless noted, no rule for the calls is given here.

The nature of experiment [1]: compound effects on lung adenocarcinoma cell viability – A549, calcein-AM fluorescence, 48 h, basal, profiling panel (AID 1162). Also: test concentration not given here. The following applies: higher = more signal.
Experiment [2] can be described thus: compound effects on differentiated 3T3-L1 adipocyte viability – cell-based, 3T3-L1 adipocytes, calcein-AM fluorescence, 48 h, basal, profiling panel (AID 1163). Also: test concentration not given here. The following applies: 3T3-L1 adipocytes viability, higher = more signal.
Experiment [3] in a line: compound effects on hepatocellular carcinoma cell viability – HepG2, calcein-AM fluorescence, 48 h, basal, profiling panel (AID 1164). Also: test concentration not given here. The note with it: higher = more signal.
Experiment [4] in a line: compound effects on multiple myeloma cell viability – MM1S, calcein-AM fluorescence, 48 h, basal, profiling panel (AID 1165).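 Also: viability of MM1S multiple myeloma cells under basal unstimulated conditions; test concentration not given here.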 The note with it: higher = more signal.
The nature of experiment [5]: calcein-AM signal in unstimulated myeloma cells – cell-based, calcein-AM fluorescence, 48 h, PK04 Diversity Set, profiling panel (AID 1166).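 Also: cells grown under basal conditions without added stimulus; test concentration not given here.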 The following applies: RPMI8226 myeloma viability, higher = more signal.
A short description of experiment [6]: JC-1 mitochondrial signal, unstimulated HepG2 cells – cell-based, JC-1 fluorescence, 24 h, 100 nL compound, profiling panel (AID 1167). Also: test concentration not given here. The note with it: HepG2 mitochondrial potential, higher = more signal.
A short description of experiment [7]: JC-1 mitochondrial signal, unstimulated adipocytes – cell-based, JC-1 fluorescence, 3T3-L1 adipocytes, 24 h, 100 nL compound, profiling panel (AID 1168). Also: test concentration not given here. The following applies: JC-1 mitochondrial fluorescence, higher = more signal, called active from +8 up or from −8 down.
The nature of experiment [8]: JC-1 mitochondrial signal, unstimulated myeloma cells – cell-based, JC-1 fluorescence, RPMI8226, 24 h, 100 nL compound, profiling panel (AID 1169). Also: test concentration not given here. The following applies: JC-1 mitochondrial potential fluorescence, higher = more signal.
The nature of experiment [9]: JC-1 mitochondrial signal, unstimulated MM1S myeloma – cell-based, JC-1 fluorescence, 24 h, 100 nL compound, profiling panel (AID 1170). Also: test concentration not given here. The note with it: MM1S mitochondrial potential, higher = more signal.
Experiment [10] is described as follows: resazurin metabolic signal in A549 cells – cell-based, resazurin fluorescence, 24 h, PK04 Diversity Set, profiling panel (AID 1171). Also: test concentration not given here. The following applies: A549 viability, higher = more signal, called active from +8 up or from −8 down. A general note: Resazurin is reduced to fluorescent resorufin, in cell work by metabolically active cells.
Experiment [11] can be described thus: resazurin metabolic signal in HepG2 cells – cell-based, resazurin fluorescence, 24 h, PK04 Diversity Set, profiling panel (AID 1172). Also: test concentration not given here. The following applies: HepG2 viability, higher = more signal.
Experiment [12] is described as follows: budding yeast growth changes without added modifier – OD600, strain BY4716, 24 h, basal condition, primary screen (AID 1173). The note with it: S. cerevisiae BY4716 growth, OD600, 24 h; higher = more signal, called active from +8 up or from −8 down.
Experiment [13] can be described thus: viability profiling in MM1S myeloma cells – cell-based, resazurin fluorescence, basal, 24 h, PK04 Diversity Set, profiling panel (AID 1174). Also: test concentration not given here. The following applies: higher = more signal, called active from +8 up or from −8 down.
In experiment [14] the target is Dihydroorotate dehydrogenase (quinone), mitochondrial (Plasmodium falciparum (isolate 3D7)) (UniProt Q08210). The experiment is described as follows: inhibition of P. falciparum DHODH – biochemical, C-terminal His tag, absorbance 600 nm, primary screen (AID 1175).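 Also: recombinant parasite enzyme with a five histidine tag at its C terminus; test concentration not given here.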 The following applies: PfDHODH enzyme, DCIP absorbance 600 nm; higher = more signal, called active from +8 up or from −8 down.

Experiment [15] is described as follows: inhibition of PAO1 biofilm formation – strain PAO1, LB-PBS medium, absorbance 600 nm, primary screen (AID 1176). Also: test concentration not given here. The note with it: P. aeruginosa PAO1 growth/biofilm, A600, 12 h; higher = more signal.
Experiment [16] is described as follows: growth modulation of vineyard yeast isolate – strain RM11-1a, OD600, basal, 24 h, primary screen (AID 1177).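 Also: cultures grown under basal conditions with no added stressor; test concentration not given here.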 The following applies: S. cerevisiae RM11-1a growth, OD600, 24 h; higher = more signal, called active from +8 up or from −8 down.
Experiment [17] can be described thus: growth of efflux-deficient E. coli DRC39 – strain DRC39, OD650, 24 h, E. coli filamentation inducers, primary screen (AID 1178).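 Also: growth measured as culture turbidity by optical density at 650 nm; test concentration not given here.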 The note with it: E. coli DRC39 acrAB, higher = more signal, called active from +8 up or from −8 down.
Experiment [18] is described as follows: growth of efflux-deficient E. coli DRC39 – strain DRC39, OD650, 48 h, E. coli filamentation inducers, primary screen (AID 1179).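 Also: screen aims at cell division blockers that make cells filament.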 The following applies: E. coli DRC39 delta-acrAB growth, higher = more signal, called active from +8 up or from −8 down.
A short description of experiment [19]: viability profiling in RPMI8226 myeloma cells – cell-based, resazurin fluorescence, basal, 24 h, PK04 Diversity Set, profiling panel (AID 1180).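 Also: RPMI8826 multiple myeloma cell line at 5000 cells per well; test concentration not given here.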 The note with it: higher = more signal.
Experiment [20] has as its target E3 ubiquitin-protein ligase XIAP (Homo sapiens) (UniProt P98170). The experiment is described as follows: small molecules binding XIAP protein – biophysical, small-molecule microarray, fluorescence 635 nm, primary screen (AID 1181).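 Also: score merges 667 nm emission and signal to noise over triplicate slides.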 The note with it: higher = more signal.

Sequence of E3 ubiquitin-protein ligase XIAP (Homo sapiens) (P98170 whole entry, looked up): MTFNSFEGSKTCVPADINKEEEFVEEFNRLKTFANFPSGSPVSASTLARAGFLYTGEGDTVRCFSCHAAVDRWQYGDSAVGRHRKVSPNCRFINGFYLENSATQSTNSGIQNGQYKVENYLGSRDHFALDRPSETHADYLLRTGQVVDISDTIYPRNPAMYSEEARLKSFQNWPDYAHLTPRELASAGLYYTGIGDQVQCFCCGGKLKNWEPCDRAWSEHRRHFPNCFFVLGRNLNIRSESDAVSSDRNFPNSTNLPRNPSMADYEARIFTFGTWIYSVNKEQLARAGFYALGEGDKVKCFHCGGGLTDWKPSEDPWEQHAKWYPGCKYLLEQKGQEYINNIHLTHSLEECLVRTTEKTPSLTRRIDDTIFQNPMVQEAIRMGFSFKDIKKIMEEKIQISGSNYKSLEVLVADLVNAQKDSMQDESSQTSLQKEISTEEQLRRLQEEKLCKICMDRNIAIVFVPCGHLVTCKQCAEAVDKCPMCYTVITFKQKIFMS
Sequence of Dihydroorotate dehydrogenase (quinone), mitochondrial (Plasmodium falciparum (isolate 3D7)) (Q08210 whole entry, looked up): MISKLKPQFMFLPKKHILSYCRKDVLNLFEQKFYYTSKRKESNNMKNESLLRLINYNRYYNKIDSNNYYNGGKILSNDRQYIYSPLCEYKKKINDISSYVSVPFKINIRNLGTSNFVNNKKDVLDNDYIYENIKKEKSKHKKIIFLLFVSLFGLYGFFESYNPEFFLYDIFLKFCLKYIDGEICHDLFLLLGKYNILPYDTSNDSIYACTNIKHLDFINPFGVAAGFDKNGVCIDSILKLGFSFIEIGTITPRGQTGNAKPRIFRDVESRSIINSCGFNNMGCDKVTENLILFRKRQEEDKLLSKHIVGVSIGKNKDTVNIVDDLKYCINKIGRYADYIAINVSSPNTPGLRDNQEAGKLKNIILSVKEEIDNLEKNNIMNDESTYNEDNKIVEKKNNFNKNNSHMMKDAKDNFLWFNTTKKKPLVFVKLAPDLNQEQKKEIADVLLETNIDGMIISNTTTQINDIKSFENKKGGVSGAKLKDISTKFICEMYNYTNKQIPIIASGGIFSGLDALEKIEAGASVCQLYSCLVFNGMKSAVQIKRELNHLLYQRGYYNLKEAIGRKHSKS

Regarding `CC(C)C[C@@H]1NC(=O)[C@@H]2C[C@H](C(=O)NCCCCCC[N+](C)(C)C)[C@H](c3cccc(OCCO)c3)N2C1=O`, the z-score in experiment [1] is -0.895; in experiment [2] it was 0.137; in [3], -1.16; in experiment [4], -0.131; in [5], -0.585; in experiment [6], -1.48. For the same compound, the z-score is 0.229 (inactive) in experiment [7]; 0.108 in experiment [8]; 0.0386 in experiment [9]; -0.483 (inactive) in experiment [10]; -0.482 in [11]; 0.62 (inactive) in experiment [12]. For the same compound, the z-score in [13] was -0.384 (inactive); in [15], 0.683 (inactive); in experiment [16], -0.0613 (inactive); in experiment [17], -0.466 (inactive); in [18] it was -1.15 (inactive); in experiment [19] it was -0.899. Moreover, the composite z-score in experiment [14] was -0.317 (inactive); in experiment [20], -0.227.

In the case of `CC1(C)C(=O)C(c2ccccc2)=C2CN3C(=O)N(CCc4ccccc4)C(=O)C3(Cc3ccc(F)cc3)C=C21` (stereo not given), the z-score in experiment [1] was -0.767; in experiment [2], 0.366; in experiment [3] it was 0.184; in experiment [4] it was -1.24; in experiment [5], -1.81; in experiment [6], 0.39. Besides, the z-score in experiment [7] is -1.91 (inactive); in [8] it was -0.733; in experiment [9], -0.59; in experiment [10] it was -0.745 (inactive); in [11] it was -1.03; in experiment [12] it was 0.664 (inactive). For the same compound, the z-score in experiment [13] is -2.18 (inactive); in experiment [15], 0.563 (inactive); in [16] it was 1.11 (inactive); in [17], -0.687 (inactive); in [18], -1.01 (inactive); in [19], -0.968. Moreover, the composite z-score in experiment [14] was -0.533 (inactive); in experiment [20], -0.198.

For `Cc1ccc(F)cc1S(=O)(=O)N[C@@H]1CCN(Cc2cccc3[nH]ccc23)C1`, the z-score is 0.139 in experiment [1]; -0.658 in experiment [2]; -0.415 in [3]; -1.14 in experiment [4]; -0.864 in experiment [5]; 0.0617 in experiment [6]. Also, the z-score was -0.65 (inactive) in experiment [7]; 0.263 in experiment [8]; -0.161 in experiment [9]; -0.398 (inactive) in experiment [10]; -0.921 in experiment [11]; -2.03 (inactive) in experiment [12]. The z-score was -0.182 (inactive) in experiment [13]; 0.343 (inactive) in experiment [15]; -0.367 (inactive) in [16]; -0.429 (inactive) in [17]; -1.32 (inactive) in [18]; -0.504 in experiment [19]. Also, the composite z-score is 0.31 (inactive) in experiment [14] and -0.02 in [20].

`C=C[C@H](C)[C@H](OC(=O)Nc1ccc(OC)cc1)c1ccc(OCCO)cc1`: the z-score in experiment [1] was 0.366; in [2], -0.402; in [3], 0.692; in experiment [4], -0.412; in [5], -1.83; in experiment [6], -0.569. For the same compound, the z-score was 0.627 (inactive) in [7]; -0.0376 in experiment [8]; 0.873 in experiment [9]; -0.262 (inactive) in experiment [10]; -0.178 in experiment [11]; -5.91 (inactive) in [12]. For the same compound, the z-score is 1.69 (inactive) in experiment [13]; 0.413 (inactive) in [15]; -0.354 (inactive) in experiment [16]; 1.43 (inactive) in experiment [17]; 0.465 (inactive) in experiment [18]; 0.603 in experiment [19]. The composite z-score was -0.285 (inactive) in experiment [14] and 0.34 in experiment [20].

As for `C=C/C=C/[C@@H]1C(=C)CN([C@@H](Cc2ccccc2)C(=O)OC)[C@H]1[C@@H](O)Cc1ccccc1`, the z-score in experiment [1] is 0.192; in experiment [2], -0.47; in [3], 0.438; in experiment [4], -3.04; in [5], -2.15; in experiment [6], -0.28. Also, the z-score in experiment [7] was 0.147 (inactive); in [8], -0.975; in [9], -2.24; in experiment [10] it was 0.663 (inactive); in experiment [11] it was 0.779; in [12] it was -1.03 (inactive). For the same compound, the z-score in [13] is -0.196 (inactive); in [15] it was 0.106 (inactive); in experiment [16], 0.774 (inactive); in experiment [17] it was 0.18 (inactive); in experiment [18] it was -0.45 (inactive); in experiment [19] it was -0.697. Further, the composite z-score is 0.0865 (inactive) in [14] and -0.0349 in experiment [20].

Consider `CCC(CC)C(O)C1C=CC2C(=O)N(c3ccccc3)C(=O)C2N1Nc1ccc([N+](=O)[O-])cc1` (stereo not given), for which the z-score in experiment [1] was -0.878; in experiment [2], -1.13; in experiment [3], -0.172; in [4], 0.486; in experiment [5], -1.23; in experiment [6], -2.25. Further, the z-score is -1.37 (inactive) in experiment [7]; 0.523 in [8]; -1.6 in experiment [9]; -0.517 (inactive) in experiment [10]; -0.536 in [11]; 0.593 (inactive) in [12]. Moreover, the z-score is -0.89 (inactive) in experiment [13]; 0.862 (inactive) in experiment [15]; 0.105 (inactive) in experiment [16]; -0.667 (inactive) in experiment [17]; -0.162 (inactive) in experiment [18]; -0.587 in [19]. The composite z-score in experiment [14] was 0.837 (inactive); in experiment [20] it was 0.0855.

Turning to `C=C[C@@H](C)[C@H](O)c1ccc(OCCO)cc1`, the z-score was 0.283 in experiment [1]; 0.154 in experiment [2]; -0.0484 in experiment [3]; 0.0554 in [4]; -0.289 in experiment [5]; 1.2 in [6]. Moreover, the z-score was 0.0591 (inactive) in [7]; 0.948 in [8]; -0.612 in [9]; -0.0272 (inactive) in [10]; 0.0075 in [11]; -0.731 (inactive) in [12]. Moreover, the z-score is 0.088 (inactive) in [13]; 0.0852 (inactive) in experiment [15]; 0.164 (inactive) in [16]; 1.02 (inactive) in experiment [17]; 0.856 (inactive) in experiment [18]; -0.127 in experiment [19]. For the same compound, the values for the composite z-score in experiment [14] and in experiment [20] were -0.445 (inactive) and -0.184, respectively.

Take `[N-]=[N+]=Nc1ccccc1C[C@@]1(C(=O)O)N=C(c2ccc(OCCCO)cc2)O[C@@H]1c1ccccc1N=[N+]=[N-]`: the z-score in [1] was -0.404; in experiment [2], -0.115; in experiment [3], -0.36; in experiment [4], -2.44; in experiment [5], -2.44; in experiment [6], -2.37. The z-score in [7] was -0.74 (inactive); in [8], -0.56; in experiment [9], -0.739; in experiment [10] it was 0.13 (inactive); in experiment [11], 0.628; in experiment [12], -2.04 (inactive). The z-score in experiment [13] was -0.988 (inactive); in experiment [15] it was 0.879 (inactive); in experiment [16] it was -1.23 (inactive); in experiment [17], -0.258 (inactive); in [18] it was -0.69 (inactive); in [19], -0.955. Further, the values for the composite z-score in experiment [14] and in experiment [20] were -0.435 (inactive) and -0.0374, respectively.

As to `C=C(COC)C(=O)CC[C@H](OC(C)=O)c1ccc(OCCO)cc1`, the z-score is -0.522 in experiment [1]; 1.72 in experiment [2]; -0.974 in experiment [3]; -2.6 in experiment [4]; -0.887 in [5]; 0.692 in experiment [6]. Also, the z-score is -0.213 (inactive) in [7]; -0.0964 in [8]; 1.3 in [9]; 0.0933 (inactive) in [10]; -0.429 in experiment [11]; -0.408 (inactive) in experiment [12]. Also, the z-score in experiment [13] is -0.267 (inactive); in experiment [15] it was -0.116 (inactive); in experiment [16], -0.83 (inactive); in experiment [17] it was -0.238 (inactive); in [18], 0.53 (inactive); in experiment [19] it was -0.873. Besides, the composite z-score in experiment [14] was -0.998 (inactive); in experiment [20], -0.326.
